Experimental data published in PubChem BioAssay (EPA / NIEHS).
The source made the active and inactive calls. The calls were made as follows: active = hit-call score of the fitted dose curve at least 0.9, where 1 is the maximum; inactive = score below 0.9.

Assay: ATG_VDRE_CIS: Attagene CIS-FACTORIAL HepG2 Assay for human Vitamin D Receptor Element (VDRE) (AID 2282968)
Conditions: HepG2 VDRE cis-reporter transcription, actives raise or lower the signal
Experimental: ATG_CIS is a cell-based, multiplexed-readout assay that uses HepG2, a human liver cell line, with measurements taken at 24 hours after chemical dosing in a 24-well plate.ATG_VDRE_CIS is one of 52 assay component(s) measured or calculated from the ATG_CIS assay. It is designed to make measurements of mRNA induction, a form of inducible reporter, as detected with fluorescence intensity signals by Reverse transcription polymerase chain reaction (RT-PCR) and Capillary electrophoresis technology.Data from the assay component ATG_VDRE_CIS was analyzed into 1 assay endpoint. This assay endpoint, ATG_VDRE_CIS, was analyzed with bidirectional fitting relative to DMSO as the negative control and baseline of activity. Using a type of inducible reporter, measures of mRNA for gain or loss-of-signal activity can be used to understand the reporter gene at the transcription factor-level as they relate to the gene VDR. Furthermore, this assay endpoint can be referred to as a primary readout, because this assay has produced multiple assay endpoints where this one serves a reporter gene function. To generalize the intended target to other relatable targets, this assay endpoint is annotated to the nuclear receptor intended target family, where the subfamily is non-steroidal.
Human liver HepG2 cells are transiently transfected with multiple reporter transcription units (MRTUs) in 6-well plates using FuGene 6 reagent (Roche; 3 ml FuGene/1 mg DNA). The MRTU constructs are regulated by a cis-regulating element (promoter). […] A major difference between the CIS and TRANS system is that in CIS activities of endogenous TFs are measured, whereas the TRANS assay evaluates changes in activities of exogenous, chimeric NR-Gal4 proteins. […] At the end of 24 hour incubation, total RNA was isolated using TriZol reagent (Invitrogen). The isolated RNA is then reverse-transcribed using oligo(dT) primer and Mo-MLV reverse transcriptase (Invitrogen) with DNAse I (Ambion) treatment for 30 min. The one-tenth of the produced cDNA was amplified by PCR using Taq DNA polymerase (Invitrogen) and two reporter sequence-specific primers. The PCR products were fluorescently labeled by primer extension with 6-arboxyfluorescein (6-FAM) 5'-labeled reporter sequence-specific primer (2 min at 95 C, 20 s at 68 C and 10 min at 72 C) and these products were digested with 5U of HpaI (New England Biolabs) for 2h at 37 C. The fragments were purified using Qiaquick PCR columns (Qiagen), analyzed on an ABI 3130xL genetic analyzer (Applied Biosystems) with peak positions identified by using a set of X-rhodamine (ROX)-labeled MapMarker1000 molecular weight standards (BioVentures). The raw capillary electrophoresis data was processed using Attagraph software (Attagene).

SMILES | outcome | AC50
Brc1ccc(Br)c(Br)c1 | inactive | 
COc1ccc(N=Nc2cc(C)c(N=Nc3ccc(S(=O)(=O)O)cc3)cc2OC)cc1 | inactive | 
COC(=O)c1ccc([N+](=O)[O-])cc1 | inactive | 
c1ccc(Oc2ccccc2)cc1 | inactive | 
CS(C)=O | inactive | 
Cc1ccc(S(N)(=O)=O)cc1 | inactive | 
COc1cc([C@@H]2c3cc4c(cc3[C@@H](O[C@@H]3O[C@@H]5CO[C@@H](C)O[C@H]5[C@H](O)[C@H]3O)[C@H]3COC(=O)[C@H]23)OCO4)cc(OC)c1O | inactive | 
O=C(Nc1ccc([N+](=O)[O-])cc1)Nc1ccc([N+](=O)[O-])cc1 (tested in a mixture with another compound) | inactive | 
O=C(O)CNc1ccccc1 | inactive | 
CCCN(CCC)S(=O)(=O)c1ccc(C(=O)O)cc1 | inactive | 
CCC1CCCCC1 | inactive | 
CC(C)CCOC(=O)c1ccccc1 | inactive | 
CCCCC(CC)COC(C)=O (stereo not given) | inactive | 
CCCCOC(=O)CCCCCCCC(=O)OCCCC | inactive | 
COC(=O)Nc1ccc(Cl)c(Cl)c1 |  | 43.7 µM (active)
CCc1cc(Cc2cc(CC)cc(C(C)(C)C)c2O)c(O)c(C(C)(C)C)c1 |  | 4.77 µM (active)
CCOC(=O)CCc1ccccc1 | inactive | 
Cc1ncc[nH]1 | inactive | 
CC1(C)CCC[C@]2(C)[C@H]3CCO[C@]3(C)CC[C@@H]12 | inactive | 
CC1CCC(C(C)C)C(O)C1 (stereo not given) | inactive | 

SMILES | outcome | AC50
Cc1ccc(-c2ccccc2)cc1 | inactive | 
CC(=O)c1ccccn1 | inactive | 
OCc1ccc(Cl)cc1Cl | inactive | 
C=CC(=O)OCCC#N |  | 48.8 µM (active)
CCCCCCCC/C=C\CCCCCCCC(=O)OCC | inactive | 
CC(C=O)Cc1ccc(C(C)(C)C)cc1 (stereo not given) | inactive | 
CN1CCOCC1 | inactive | 
C=CC(C)C#N (stereo not given) | inactive | 
C[Si]1(C)O[Si](C)(C)O[Si](C)(C)O1 | inactive | 
N[C@@H](Cc1cc(I)c(Oc2cc(I)c(O)c(I)c2)c(I)c1)C(=O)O |  | 18.8 µM (active)
O=C1CCCC=CCCCCCCCCCC1 |  | 18.4 µM (active)
CCc1cc(C(C)(C)C)c(O)c(C(C)(C)C)c1 | inactive | 
C=C(C)[C@@H]1CC=C(C)C(=O)C1 | inactive | 
CCc1ncc(C)[nH]1 | inactive | 
CC(=O)O[C@H]1C[C@@H]2CC[C@@]1(C)C2(C)C | inactive | 
CC(C)NCC(O)COc1ccc(CC(N)=O)cc1 (stereo not given) | inactive | 
CC(C)(C)c1ccc(C(=O)O)cc1 | inactive | 
NCCNc1cccc2ccccc12 |  | 155 µM (active)
[Cl][Au]([Cl])[Cl] | inactive | 
CCCC(=O)OC(C)(C)Cc1ccccc1 | inactive | 
